Test results reported in PubChem BioAssay AID1159580 (chemical genetic matrix, 2015).
The campaign covered roughly 5,500 compounds. About 2,000 (36%) were called active. Not shown: some 18% with an inconclusive outcome. Rule as the data show it: active = normalized growth mostly below about 0.91 (no sharp cut-off); inconclusive = no clear call, values can overlap the other calls; inactive = mostly above about 0.92. Some of the results follow.

Experiment: chemical genetic growth profiling, strain panel (AID 1159580);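 also: tested at 20 µM; growth read once vehicle control cultures reached saturation at 30 °C; 1 = growth at the plate median or of vehicle wells; lower values mean less growth of the strain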
Conditions: growth OD

Measured: normalized growth

CCCCN1CCCCC1C(=O)Nc1c(C)cccc1C (configuration not stated)
inactive: S. cerevisiae deletion strains, locus YJR075W, strain HOC1, hits give low values 1 | S. cerevisiae deletion strains, locus YKL009W, strain mrt4, hits give low values 1.01 | S. cerevisiae deletion strains, locus YKL068W, hits give low values 0.991 | S. cerevisiae deletion strains, locus YKL085W, strain MDH1 (second series), hits give low values 1 | S. cerevisiae deletion strains, locus YKL085W, strain MDH1, hits give low values 1 | S. cerevisiae deletion strains, locus YKL160W, strain elf1, hits give low values 0.992 | S. cerevisiae deletion strains, locus YKL190W, strain CNB1, hits give low values 1.01 | S. cerevisiae deletion strains, locus YKR001C, strain vps1, hits give low values 1.01 | S. cerevisiae deletion strains, locus YKR026C, strain gcn3, hits give low values 0.997 | S. cerevisiae deletion strains, locus YKR091W, strain srl3, hits give low values 0.982 | S. cerevisiae deletion strains, locus YLL001W, strain dnm1, hits give low values 0.991 | S. cerevisiae deletion strains, locus YLL026W, hits give low values 0.998 | S. cerevisiae deletion strains, locus YLL041C, strain sdh2, hits give low values 0.991 | S. cerevisiae deletion strains, locus YLR027C, strain aat2, hits give low values 0.991 | S. cerevisiae deletion strains, locus YLR039C, strain RIC1, hits give low values 1.01 | S. cerevisiae deletion strains, locus YLR058C, strain SHM2, hits give low values 1.01 | S. cerevisiae deletion strains, locus YLR102C, strain apc9, hits give low values 0.994 | S. cerevisiae deletion strains, locus YLR113W, strain HOG1, hits give low values 0.991 | S. cerevisiae deletion strains, locus YLR221C, strain rsa3, hits give low values 0.996 | S. cerevisiae deletion strains, locus YLR258W, strain gsy2, hits give low values 0.992 | S. cerevisiae deletion strains, locus YLR262C, strain YPT6 (second series), hits give low values 0.998 | S. cerevisiae deletion strains, locus YLR262C, strain YPT6, hits give low values 1.06 | S. cerevisiae deletion strains, locus YLR268W, strain sec22, hits give low values 0.943 | S. cerevisiae deletion strains, locus YLR320W, strain mms22, hits give low values 1.01 | S. cerevisiae deletion strains, locus YLR330W, strain CHS5, hits give low values 1.01 | S. cerevisiae deletion strains, locus YLR342W, strain FKS1 (second series), hits give low values 1.03 | S. cerevisiae deletion strains, locus YLR342W, strain FKS1, hits give low values 0.973 | S. cerevisiae deletion strains, locus YLR357W, strain rsc2, hits give low values 0.982 | S. cerevisiae deletion strains, locus YLR370C, strain arc18, hits give low values 0.998 | S. cerevisiae deletion strains, locus YLR371W, strain rom2, hits give low values 0.99 | S. cerevisiae deletion strains, locus YLR384C, strain iki3, hits give low values 0.997 | S. cerevisiae deletion strains, locus YLR418C, strain cdc73, hits give low values 0.993 | S. cerevisiae deletion strains, locus YML016C, strain PPZ1, hits give low values 1.02 | S. cerevisiae deletion strains, locus YML032C, strain rad52, hits give low values 0.982 | S. cerevisiae deletion strains, locus YML120C, strain ndi1, hits give low values 0.973 | S. cerevisiae deletion strains, locus YML124C, strain tub3, hits give low values 0.993 | S. cerevisiae deletion strains, locus YMR058W, strain fet3, hits give low values 0.979 | S. cerevisiae deletion strains, locus YMR078C, strain ctf18, hits give low values 0.99 | S. cerevisiae deletion strains, locus YMR125W, strain sto1, hits give low values 0.982 | S. cerevisiae deletion strains, locus YMR129W, hits give low values 0.992 | S. cerevisiae deletion strains, locus YMR205C, strain PFK2, hits give low values 1.01 | S. cerevisiae deletion strains, locus YMR223W, strain ubp8, hits give low values 1.01 | S. cerevisiae deletion strains, locus YMR231W, strain pep5, hits give low values 0.996 | S. cerevisiae deletion strains, locus YMR263W, strain SAP30, hits give low values 1.01 | S. cerevisiae deletion strains, locus YMR307W, strain GAS1, hits give low values 1.05 | S. cerevisiae deletion strains, locus YNL067W, strain RPL9B, hits give low values 1.01 | S. cerevisiae deletion strains, locus YNL071W, strain lat1, hits give low values 0.984 | S. cerevisiae deletion strains, locus YNL128W, strain TEP1, hits give low values 1.02 | S. cerevisiae deletion strains, locus YNL153C, strain GIM3, hits give low values 1.01 | S. cerevisiae deletion strains, locus YNL183C, strain NPR1, hits give low values 0.948 | S. cerevisiae deletion strains, locus YNL209W, strain ssb2, hits give low values 0.976 | S. cerevisiae deletion strains, locus YNL233W, strain BNI4, hits give low values 1 | S. cerevisiae deletion strains, locus YNL248C, strain rpa49, hits give low values 0.959 | S. cerevisiae deletion strains, locus YNL250W, strain rad50, hits give low values 1 | S. cerevisiae deletion strains, locus YNL271C, strain bni1, hits give low values 0.985 | S. cerevisiae deletion strains, locus YNL298W, strain CLA4, hits give low values 1 | S. cerevisiae deletion strains, locus YNL307C, strain MCK1, hits give low values 0.993 | S. cerevisiae deletion strains, locus YNL322C, strain KRE1 (second series), hits give low values 0.986 | S. cerevisiae deletion strains, locus YNL322C, strain KRE1, hits give low values 1.01 | S. cerevisiae deletion strains, locus YNR049C, strain mso1, hits give low values 0.993 | S. cerevisiae deletion strains, locus YNR052C, strain pop2, hits give low values 0.99 | S. cerevisiae deletion strains, locus YOL006C, strain TOP1, hits give low values 1.02 | S. cerevisiae deletion strains, locus YOL012C, strain htz1 0.897 | S. cerevisiae deletion strains, locus YOL147C, strain pex11, hits give low values 0.987 | S. cerevisiae deletion strains, locus YOR001W, strain rrp6, hits give low values 0.991 | S. cerevisiae deletion strains, locus YOR061W, strain CKA2, hits give low values 1.02 | S. cerevisiae deletion strains, locus YOR069W, strain VPS5, hits give low values 1.01 | S. cerevisiae deletion strains, locus YOR070C, strain gyp1, hits give low values 0.996 | S. cerevisiae deletion strains, locus YOR080W, strain dia2, hits give low values 0.979 | S. cerevisiae deletion strains, locus YOR083W, strain WHI5, hits give low values 1 | S. cerevisiae deletion strains, locus YOR106W, strain vam3, hits give low values 0.969 | S. cerevisiae deletion strains, locus YOR136W, strain idh2, hits give low values 0.993 | S. cerevisiae deletion strains, locus YOR144C, strain elg1, hits give low values 0.993 | S. cerevisiae deletion strains, locus YOR184W, strain ser1, hits give low values 0.986 | S. cerevisiae deletion strains, locus YOR231W, strain MKK1, hits give low values 0.974 | S. cerevisiae deletion strains, locus YOR265W, strain rbl2, hits give low values 0.987 | S. cerevisiae deletion strains, locus YOR270C, strain vph1, hits give low values 0.985 | S. cerevisiae deletion strains, locus YOR290C, strain snf2, hits give low values 0.977 | S. cerevisiae deletion strains, locus YOR316C, strain cot1, hits give low values 0.989 | S. cerevisiae deletion strains, locus YPL051W, strain arl3, hits give low values 0.998 | S. cerevisiae deletion strains, locus YPL055C, strain LGE1, hits give low values 1.03 | S. cerevisiae deletion strains, locus YPL078C, strain atp4, hits give low values 0.978 | S. cerevisiae deletion strains, locus YPL106C, strain sse1, hits give low values 0.962 | S. cerevisiae deletion strains, locus YPL240C, strain hsp82, hits give low values 0.982 | S. cerevisiae deletion strains, locus YPL241C, strain CIN2, hits give low values 1.01 | S. cerevisiae deletion strains, locus YPL256C, strain CLN2, hits give low values 0.958 | S. cerevisiae deletion strains, locus YPR119W, strain clb2, hits give low values 0.987 | S. cerevisiae deletion strains, locus YPR141C, strain kar3, hits give low values 0.985 | S. cerevisiae deletion strains, locus YPR163C, strain tif3, hits give low values 0.992 | S. cerevisiae deletion strains, locus YPR167C, strain met16, hits give low values 0.991 | S. cerevisiae deletion strains, strain wtn01, hits give low values 0.98 | S. cerevisiae strains, strain wild type, hits give low values 1.02
